In the library only some 2.3% were active in any assay of this set; here they are far more common.
TMEM16A act – mouse TMEM16A channel activation, primary screen. HEK293 TMEM16A/YFP-H148Q/I152L, iodide quench fluorescence; hits give low values. 0.3% of 340,000 active. AID 623877. Q8BHY3. B-score at 10 µM;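 active means fluorescence-ratio B-score plate-corrected deviation score at least 3 library SD below zero, with starting fluorescence score within 5 deviations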;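 further: channel opened by trigger with iodide after compound preincubation; score built on the fluorescence ratio of max minus min over baseline; more negative score means more quench and so TMEM16A activation or potentiation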
CHT inh – human CHT choline transport inhibition; Q9GZV3; CHT-expressing cells, membrane potential dye, choline response; hits give low values; B-score at 10 µM; 0.86% of 310,000 active;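 active means B-score over 3 SD under the library average, and starting fluorescence ratio not unusually high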;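 further: choline stimulus applied at its EC90 after an EC20 pre-addition; B-score computed on integrated fluorescence ratio after choline addition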
ANO1 block – mouse TMEM16A channel inhibition, primary screen; Q8BHY3; HEK293 TMEM16A/YFP iodide influx fluorescence, ionomycin; normalized B-score (activity score, 25-100; higher = stronger inhibition) at 10 µM; 1.2% of 310,000 active; AID 588511;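 active means ratio plate-corrected score three or more library SD toward inhibition, starting fluorescence score within five deviations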;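 further: score derived from kinetic fluorescence span divided by baseline fluorescence per well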
CHT allo act – allosteric activators of human choline transporter CHT; B-score at 10 µM; 0.49% of 310,000 active; AID 488977; CHT-expressing cells, membrane potential dye, choline EC20; hits give high values; LV-AA mutant CHT in HEK293 cells;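 active means initial fluorescence not abnormally high and integrated response B-score, plate-corrected, over 3 SD above library mean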
CHT block conf – human CHT inhibition, confirmatory screen | CHT-expressing cells, choline membrane potential dye; LV-to-AA substituted CHT, HEK293 cells | shares compounds with CHT inh | 70% of 2,400 active | CHT activity remaining % of control (hits give low values), % at 10 µM | AID 493221;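 active means choline transporter activity left, mean of duplicates at 10 µM, below buffer-only control mean minus 3 SD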;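 further: depolarization triggered by choline at its EC90 following an EC20 pre-addition; 0% = hemicholinium-3 full block and 100% = buffer-only control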
HEK293 MPD ctr – counter-screen for CHT inhibitors: effect in parental HEK293 cells; shares compounds with CHT inh; membrane potential dye, choline response; active = decrease or increase beyond buffer ±3SD; membrane potential ratio readout (active if shifted either direction beyond buffer ±3SD; no single direction) at 10 µM; 4% of 2,400 active;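 further: parental cells lack the transporter so any hit is non-specific; ratio is peak minus trough fluorescence over baseline after EC90 choline challenge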
An asterisk follows results filed as active; i = inactive; x = no result given.

SMILES | TMEM16A act | CHT inh | ANO1 block | CHT allo act | CHT block conf | HEK293 MPD ctr
CC(NC(=O)c1cc(=O)[nH]c2ccccc12)c1ccccc1 (centres undefined) | i | i | i | i | x | x
CC(C)(C)N(NC(=O)Nc1ccccc1)C(=O)c1ccccc1 | i | -6.1* | i | i | i | i
N#Cc1ccsc1NC(=O)CN1C(=O)NC2(CCCCC2)C1=O | i | i | i | i | x | x
Cc1oc2ccc(OCc3ccc(Cl)cc3)cc2c1C(=O)O | i | -5.1* | i | i | i | i
O=C(NC(=S)NN1CCCCC1c1cccnc1)c1ccc(Cl)cc1Cl (centres undefined) | i | i | i | i | x | x
Cc1cc(C)c(NC(=O)c2ccc[n+](Cc3ccc([N+](=O)[O-])cc3)c2)c(C)c1 | i | -10* | i | i | 11%* | i
CCS(=O)(=O)C1=NSC2=NC(=O)/C(=C\c3ccc(OS(=O)(=O)c4ccccc4)c(OC)c3)C(=N)N21 | i | -5.3* | i | i | 48%* | i
Cc1cc(C)c2c(n1)nn1c(NCCCN3CCOCC3)cc(C)nc21 | i | x | x | x | x | x
O=C(CN1C(=O)NC2(CCCC2)C1=O)OCCOc1cccc(Br)c1 | i | i | i | i | x | x
CNC[C@@H](Cc1ccccc1)NC[C@@H](CC1CCCCC1)NCCCc1ccccc1 | i | i | i | i | x | x
COC(=O)Nc1ccc(S(=O)(=O)NNC(=O)c2c(O)c3ccccc3n(C)c2=O)cc1 | i | -5.8* | i | i | 43%* | i
CCCn1c2ccccc2c2cnn(CC(=O)NCCN(C)C)c(=O)c21 | i | -8* | i | i | 19%* | i
COc1ccc(S(=O)(=O)NCCSc2ccc(C)cc2)cc1OC | i | i | i | i | x | x
CCOC(=O)CSc1nnc2n1C(C)(C)Cc1ccccc1-2 | i | i | i | i | x | x
NS(=O)(=O)c1ccc(NC(=O)Nc2ccc(S(N)(=O)=O)cc2)cc1 | i | -13* | i | i | i | i
COc1cc(-c2ccc3c(=O)c4ccccc4n(C)c3c2)cc(OC)c1OC | i | i | i | i | x | x
O=C(C1Cc2ccccc2CN1S(=O)(=O)c1ccc(F)cc1)N1CCCCC1 (centres undefined) | i | -6.3* | i | i | 3.1%* | i
c1nc2sc3c(c2c2nnnn12)CCCC3 | i | i | i | i | x | x
Cc1cc(C)cc(OCC(=O)Nc2ccc(-n3cnnn3)cc2)c1 | i | x | x | x | x | x
CCOC(=O)c1cc(C(=O)NC(C)c2ccccc2)c(=O)[nH]c1C (centres undefined) | i | -12* | i | i | 26%* | i
CCN(CC)C(=O)CSc1nc2ccc(NC(=O)CSc3nccn3C)cc2s1 | i | -9.6* | i | i | 25%* | i
CCCNS(=O)(=O)c1cccc(C(=O)NC2CCCc3ccccc32)c1 (centres undefined) | i | -12* | i | i | 20%* | i
NC(=O)c1nsc(C(=O)N(Cc2ccc(F)cc2)C(C(=O)NC2CCCC2)c2ccco2)c1N (centres undefined) | i | -7.9* | i | i | i | i
CC(NC(=O)C1c2ccccc2Oc2ccccc21)C1CCCO1 (centres undefined) | i | -5.7* | i | i | 68%* | i
Cn1c(=O)c(Nc2ccc(O)cc2)c2c3c(cccc31)C(=O)c1ccccc1-2 | i | -16* | i | i | 9.4%* | i
SMILES | TMEM16A act | CHT inh | ANO1 block | CHT allo act | CHT block conf | HEK293 MPD ctr
CN(CCC#N)C(=O)CC(Cc1ccccc1)C1CCOC(C)(C)C1 (centres undefined) | i | -6* | i | i | i | i
O=C(CN1C(=O)c2cccc3cccc1c23)N1CCc2ccccc2C1 | i | i | i | i | x | x
CC1Cc2nc(SCC(=O)Nc3nc4ccccc4s3)n(C)c(=O)c2S1 (centres undefined) | i | -5.1* | i | i | i | i
Cc1nn(C(C)C)c(C)c1[C@@H]1C[C@H]2CN(Cc3cccc(Cl)c3)C(=O)[C@]23CCCN13 | i | i | i | i | x | x
CC(C)c1ccc(N2C(=O)CC(Sc3ncccn3)C2=O)cc1 (centres undefined) | i | i | i | i | x | x
COc1ccc(CN(CC(=O)NCCc2ccccc2)C(=O)CCC(=O)Nc2cc(C)ccn2)cc1 | i | i | i | i | x | x

Bioassay records deposited in PubChem BioAssay by Johns Hopkins Ion Channel Center.
